From PubChem BioAssay (EPA / NIEHS)
Records with an inconclusive call do not appear. Activity calls are given as the source filed them. Rule for the calls, unless noted: active = hit-call score of the fitted dose curve at least 0.9, where 1 is the maximum; inactive = score below 0.9.

Legend:
[1] = target: Paired box protein Pax-6 (Homo sapiens) (UniProt P26367); experiment: ATG_Pax6_CIS: Attagene CIS-FACTORIAL HepG2 Assay for human Paired Box 6 (PAX6) (AID 2282956); conditions: HepG2 CIS-FACTORIAL PAX6 reporter transcription, RNA readout; actives raise or lower the signal
Procedure, shortened: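 Fluorescent RT-PCR products separated by capillary electrophoresis report PAX6-linked promoter mRNA in HepG2 cells 24 h post-dose. Curves fitted bidirectionally, DMSO as negative control.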

[2] = ATG_PXRE_CIS: Attagene CIS-FACTORIAL HepG2 Assay for human Pregnane X Receptor Element (PXRE) (AID 2282957); conditions: HepG2 Attagene CIS-FACTORIAL PXRE reporter, mRNA; actives raise or lower the signal
Procedure, shortened: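 Bidirectional activity, baselined to DMSO, derived from reporter mRNA fluorescence (RT-PCR plus capillary electrophoresis) in HepG2 cells bearing cis-promoter reporter units, 24 h exposure.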

[3] = ATG_RORE_CIS: Attagene CIS-FACTORIAL HepG2 Assay for human RAR-related Orphan Receptor Element (RORE) (AID 2282959); conditions: HepG2 Attagene cis-factorial RORE reporter, mRNA; actives raise or lower the signal
Procedure, shortened: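 Readout: fluorescent reporter mRNA by RT-PCR plus capillary electrophoresis, 24 h after dosing transfected HepG2 cells. Endogenous transcription factor activity on a cis promoter element is measured. Gain or loss of signal fitted against DMSO.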

[4] = ATG_Sox_CIS: Attagene CIS-FACTORIAL HepG2 Assay for human SRY-box transcription factor (SOX) (AID 2282960); conditions: HepG2 Attagene cis-factorial SOX reporter, mRNA; actives raise or lower the signal
Procedure, shortened: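 Read-out: fluorescent RT-PCR products of SOX1-linked reporter transcripts resolved by capillary electrophoresis, fitted bidirectionally against DMSO. Transiently transfected HepG2 cells, 24 h after chemical exposure, endogenous transcription factor activity.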

[5] = target: Transcription factor Sp1 (Homo sapiens) (UniProt P08047); experiment: ATG_Sp1_CIS: Attagene CIS-FACTORIAL HepG2 Assay for human Specificity Protein 1 (Sp1) (AID 2282961); conditions: HepG2 Sp1 cis-reporter transcription, actives raise or lower the signal
Procedure, shortened: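 Read-out: fluorescence of 6-FAM-labeled, HpaI-digested RT-PCR products separated by capillary electrophoresis. HepG2 cells carried transfected cis-element reporter units and were exposed to chemicals for 24 h; gain or loss of signal fitted relative to DMSO.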

[6] = ATG_SREBP_CIS: Attagene CIS-FACTORIAL HepG2 Assay for human Sterol Regulatory Element Binding (SREBP) (AID 2282962); conditions: HepG2 Attagene cis-factorial SREBP reporter, mRNA; actives raise or lower the signal
Procedure, shortened: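 Endogenous factor activity is measured in HepG2 through multiplexed reporter units under cis-element control. Following a 24 h incubation, reporter transcripts are reverse-transcribed, PCR-amplified and sized by capillary electrophoresis; activity is fitted in both directions relative to DMSO.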

[7] = target: Signal transducer and activator of transcription 3 (Homo sapiens) (UniProt P40763); experiment: ATG_STAT3_CIS: Attagene CIS-FACTORIAL HepG2 Assay for human Signal Transducer and Activator of Transcription 3 (STAT3) (AID 2282963); conditions: HepG2, Attagene cis-factorial STAT3 reporter transcription; actives raise or lower the signal
Procedure, shortened: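 Fluorescence intensity of 6-FAM-labelled reporter fragments, separated by capillary electrophoresis after RT-PCR, gave the signal. Cells were HepG2 transfected with cis-element reporter units and treated 24 h; fitting was bidirectional relative to DMSO.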

[8] = ATG_TA_CIS: Attagene CIS-FACTORIAL HepG2 Assay for human TA Basal Promoter (AID 2282964); conditions: HepG2 Attagene CIS-factorial TA basal promoter reporter; actives raise or lower the signal
Procedure, shortened: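 Read-out: fluorescent reporter-transcript fragments resolved by capillary electrophoresis after RT-PCR and HpaI digestion. Source: HepG2 cells carrying transiently transfected multi-reporter cis constructs, treated 24 h. Endpoint fitted bidirectionally relative to DMSO.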

[9] = ATG_TAL_CIS: Attagene CIS-FACTORIAL HepG2 Assay for human TAL Basal Promoter (AID 2282966); conditions: HepG2 Attagene cis-factorial TAL promoter reporter; actives raise or lower the signal;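 note: background control endpoint measuring basal TAL promoter reporter mRNA not a specific factor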
Procedure, shortened: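 Human hepatoma HepG2 cells, transfected with promoter-regulated reporter units, were treated 24 h. Reporter transcript levels, measured through RT-PCR and capillary electrophoresis, were fitted for gain or loss relative to DMSO.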

[10] = ATG_TGFb_CIS: Attagene CIS-FACTORIAL HepG2 Assay for human Transforming Growth Factor (TGF) (AID 2282967); conditions: HepG2 Attagene CIS TGFb reporter, mRNA transcription; actives raise or lower the signal
Procedure, shortened: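 Transient MRTU transfection of HepG2 (FuGene 6). Dose 24 h. TriZol RNA, oligo(dT) RT, PCR, 6-FAM primer extension, HpaI cut, CE. Bidirectional fit, DMSO = baseline.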

[11] = ATG_VDRE_CIS: Attagene CIS-FACTORIAL HepG2 Assay for human Vitamin D Receptor Element (VDRE) (AID 2282968); conditions: HepG2 VDRE cis-reporter transcription, actives raise or lower the signal
Procedure, shortened: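 Compounds were applied for 24 h to HepG2 cells transfected with promoter-regulated reporter units. Total RNA was reverse-transcribed, and reporter amplicons were fluorescently labelled and sized by capillary electrophoresis.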

[12] = target: Steroid hormone receptor ERR1 (Homo sapiens) (UniProt P11474); experiment: ATG_ERRa_TRANS: Attagene TRANS-FACTORIAL HepG2 Assay for human Estrogen-Related Receptor alpha (ERRa) (AID 2282971; active = hit-call score of the fitted dose curve at least 0.9, where 1 is the maximum); conditions: HepG2 Attagene TRANS reporter, ERRa transactivation
Procedure, shortened: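 Signal gain relative to DMSO for an ERRa-Gal4 chimeric receptor, read as reporter mRNA by RT-PCR/capillary electrophoresis. Human HepG2 liver cells, transient multiplex reporter transfection, 24 h chemical exposure.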

[13] = ATG_M_19_TRANS: Attagene TRANS-FACTORIAL HepG2 Assay for M19 Transcription Factor (Internal Marker) (AID 2282974; active = hit-call score of the fitted dose curve at least 0.9, where 1 is the maximum); conditions: HepG2 Attagene TRANS-FACTORIAL M19 internal marker reporter
Procedure, shortened: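 24 h chemical exposure of transiently transfected HepG2 (MRTU library). RNA → oligo(dT) RT → PCR → 6-FAM labelling → HpaI cut → CE fluorescence. Positive-direction fit vs DMSO baseline; background internal-marker readout.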

[14] = ATG_GAL4_TRANS: Attagene TRANS-FACTORIAL HepG2 Assay for GAL4 (Internal Marker) (AID 2282976; active = hit-call score of the fitted dose curve at least 0.9, where 1 is the maximum); conditions: HepG2 Attagene TRANS GAL4 internal marker reporter
Procedure, shortened: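 Liver HepG2 line bearing multiplexed GAL4-UAS reporter constructs; 24 h chemical treatment. Transcripts were quantified as fluorescent fragments on capillary electrophoresis after RT-PCR and HpaI cut, with activity fitted upward from DMSO.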

[15] = ATG_TCF_b_cat_CIS: Attagene CIS-FACTORIAL HepG2 Assay for human T-Cell-Factor with beta-catenin (TCF/b-cat) (AID 2282965); conditions: HepG2 TCF/beta-catenin cis-reporter transcription, actives raise or lower the signal
Procedure, shortened: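 HepG2 cells transiently transfected with cis-promoter-driven multiplexed reporter units; reporter mRNA measured 24 h after dosing by RT-PCR, FAM labelling, HpaI digestion and capillary electrophoresis. Bidirectional fitting relative to DMSO baseline.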

[16] = target: Nuclear receptor subfamily 1 group I member 3 (Homo sapiens) (UniProt Q14994); experiment: ATG_CAR_TRANS: Attagene TRANS-FACTORIAL HepG2 Assay for human Constitutive Androstane Receptor (CAR) (AID 2282969; active = hit-call score of the fitted dose curve at least 0.9, where 1 is the maximum;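 note: activators raise reporter mRNA above DMSO so AC50 marks induction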); conditions: HepG2 Attagene TRANS-FACTORIAL CAR reporter
Procedure, shortened: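 Transiently transfected HepG2, multiplex TRANS reporters (CAR-Gal4 chimera driving GAL4-UAS reporter). 24 h dosing. Readout: reporter transcript by RT-PCR + capillary electrophoresis, fluorescence intensity; positive direction vs DMSO.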

[17] = target: X-box-binding protein 1 (Homo sapiens) (UniProt P17861); experiment: ATG_Xbp1_CIS: Attagene CIS-FACTORIAL HepG2 Assay for human X-box Binding Protein 1 (XBP1) (AID 2282972); conditions: HepG2 XBP1 cis-element reporter, Attagene multiplex; actives raise or lower the signal
Procedure, shortened: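 Multiplexed cis-reporter readout in transfected HepG2 liver cells. Exposure lasted 24 hours. Activity in either direction was fitted against DMSO as negative control and baseline.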

[18] = target: Estrogen-related receptor gamma (Homo sapiens) (UniProt P62508); experiment: ATG_ERRg_TRANS: Attagene TRANS-FACTORIAL HepG2 Assay for human Estrogen-Related Receptor gamma (ERRg) (AID 2282977; active = hit-call score of the fitted dose curve at least 0.9, where 1 is the maximum;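 note: hits increase reporter signal over DMSO so potencies reflect activators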); conditions: HepG2 Attagene TRANS reporter, ERRg transactivation
Procedure, shortened: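 Exogenous NR-Gal4 chimera activity measured as reporter transcript induction after 24 h in transiently transfected HepG2 cells. RNA reverse-transcribed, PCR-amplified, 6-FAM-labelled and resolved by capillary electrophoresis; increase over DMSO baseline.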

Transcription factor Sp1 (Homo sapiens), sequence (P08047 whole entry, looked up): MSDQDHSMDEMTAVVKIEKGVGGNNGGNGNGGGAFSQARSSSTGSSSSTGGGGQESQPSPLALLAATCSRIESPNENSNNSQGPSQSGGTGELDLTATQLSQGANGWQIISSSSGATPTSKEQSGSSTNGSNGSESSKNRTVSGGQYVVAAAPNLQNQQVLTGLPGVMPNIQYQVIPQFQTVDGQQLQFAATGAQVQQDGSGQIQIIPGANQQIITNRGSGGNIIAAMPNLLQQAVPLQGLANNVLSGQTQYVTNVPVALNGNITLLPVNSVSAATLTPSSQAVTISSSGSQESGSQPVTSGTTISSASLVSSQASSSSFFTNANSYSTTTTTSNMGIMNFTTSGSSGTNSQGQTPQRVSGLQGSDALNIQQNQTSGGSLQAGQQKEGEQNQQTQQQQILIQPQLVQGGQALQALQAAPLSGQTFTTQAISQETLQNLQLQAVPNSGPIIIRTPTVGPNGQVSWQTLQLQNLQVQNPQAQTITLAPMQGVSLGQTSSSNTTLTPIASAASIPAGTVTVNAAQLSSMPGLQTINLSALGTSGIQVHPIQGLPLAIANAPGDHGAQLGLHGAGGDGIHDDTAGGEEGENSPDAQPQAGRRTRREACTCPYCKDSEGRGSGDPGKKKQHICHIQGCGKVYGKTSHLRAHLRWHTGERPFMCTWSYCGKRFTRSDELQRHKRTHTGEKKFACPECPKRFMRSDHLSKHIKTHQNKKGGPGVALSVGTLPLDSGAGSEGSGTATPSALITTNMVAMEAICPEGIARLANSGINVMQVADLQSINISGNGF
Estrogen-related receptor gamma (Homo sapiens), sequence (P62508 whole entry, looked up, the tested form may be a part): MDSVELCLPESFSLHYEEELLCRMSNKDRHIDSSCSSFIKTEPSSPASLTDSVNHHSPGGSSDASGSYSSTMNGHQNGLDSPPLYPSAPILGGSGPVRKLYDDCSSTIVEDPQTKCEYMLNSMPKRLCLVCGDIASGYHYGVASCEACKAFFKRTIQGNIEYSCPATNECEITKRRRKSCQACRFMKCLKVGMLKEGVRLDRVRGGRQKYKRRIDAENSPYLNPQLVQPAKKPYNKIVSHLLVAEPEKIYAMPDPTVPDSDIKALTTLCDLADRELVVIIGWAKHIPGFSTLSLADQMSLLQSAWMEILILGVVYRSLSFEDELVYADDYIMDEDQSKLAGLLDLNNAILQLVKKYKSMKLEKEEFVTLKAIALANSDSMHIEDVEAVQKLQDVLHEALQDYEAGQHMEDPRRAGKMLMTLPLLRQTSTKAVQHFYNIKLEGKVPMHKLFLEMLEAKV
X-box-binding protein 1 (Homo sapiens), sequence (P17861 whole entry, looked up): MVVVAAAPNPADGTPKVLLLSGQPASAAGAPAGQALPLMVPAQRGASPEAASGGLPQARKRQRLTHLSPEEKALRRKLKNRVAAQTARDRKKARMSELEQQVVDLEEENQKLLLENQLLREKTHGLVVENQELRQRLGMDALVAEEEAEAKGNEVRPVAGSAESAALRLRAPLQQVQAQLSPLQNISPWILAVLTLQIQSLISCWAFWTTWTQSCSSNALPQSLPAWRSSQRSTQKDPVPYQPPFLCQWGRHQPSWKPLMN
Paired box protein Pax-6 (Homo sapiens), sequence (P26367 whole entry, looked up): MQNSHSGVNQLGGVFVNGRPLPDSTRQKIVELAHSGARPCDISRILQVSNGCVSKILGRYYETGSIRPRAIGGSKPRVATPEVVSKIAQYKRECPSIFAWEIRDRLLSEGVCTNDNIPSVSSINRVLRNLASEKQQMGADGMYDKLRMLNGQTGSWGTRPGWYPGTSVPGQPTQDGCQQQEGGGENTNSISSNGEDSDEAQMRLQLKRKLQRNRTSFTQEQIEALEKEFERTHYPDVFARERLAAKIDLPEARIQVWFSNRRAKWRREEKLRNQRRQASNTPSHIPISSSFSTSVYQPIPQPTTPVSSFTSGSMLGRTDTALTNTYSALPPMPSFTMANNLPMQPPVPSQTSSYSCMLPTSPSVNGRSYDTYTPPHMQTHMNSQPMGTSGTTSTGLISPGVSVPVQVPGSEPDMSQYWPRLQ
Signal transducer and activator of transcription 3 (Homo sapiens), sequence (P40763 whole entry, looked up, the tested form may be a part): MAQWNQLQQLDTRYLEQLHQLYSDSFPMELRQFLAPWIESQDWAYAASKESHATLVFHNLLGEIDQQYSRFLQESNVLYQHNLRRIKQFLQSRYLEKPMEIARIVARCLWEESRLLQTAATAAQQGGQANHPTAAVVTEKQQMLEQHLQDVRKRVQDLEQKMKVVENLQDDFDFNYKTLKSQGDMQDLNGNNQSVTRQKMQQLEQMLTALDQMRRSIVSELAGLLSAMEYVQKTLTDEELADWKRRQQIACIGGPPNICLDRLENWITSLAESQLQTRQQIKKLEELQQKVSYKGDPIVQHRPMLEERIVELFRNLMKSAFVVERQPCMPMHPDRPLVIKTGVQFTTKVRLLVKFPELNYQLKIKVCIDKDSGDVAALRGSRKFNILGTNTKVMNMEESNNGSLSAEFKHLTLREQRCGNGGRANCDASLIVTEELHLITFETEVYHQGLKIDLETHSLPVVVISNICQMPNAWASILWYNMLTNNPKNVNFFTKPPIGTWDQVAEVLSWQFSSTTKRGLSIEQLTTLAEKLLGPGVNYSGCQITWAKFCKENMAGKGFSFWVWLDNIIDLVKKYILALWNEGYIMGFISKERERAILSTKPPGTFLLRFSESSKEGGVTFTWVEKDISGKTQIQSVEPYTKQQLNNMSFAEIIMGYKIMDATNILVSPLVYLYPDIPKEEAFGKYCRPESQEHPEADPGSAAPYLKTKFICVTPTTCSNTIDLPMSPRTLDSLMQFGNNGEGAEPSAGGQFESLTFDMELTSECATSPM
Steroid hormone receptor ERR1 (Homo sapiens), sequence (P11474 whole entry, looked up, the tested form may be a part): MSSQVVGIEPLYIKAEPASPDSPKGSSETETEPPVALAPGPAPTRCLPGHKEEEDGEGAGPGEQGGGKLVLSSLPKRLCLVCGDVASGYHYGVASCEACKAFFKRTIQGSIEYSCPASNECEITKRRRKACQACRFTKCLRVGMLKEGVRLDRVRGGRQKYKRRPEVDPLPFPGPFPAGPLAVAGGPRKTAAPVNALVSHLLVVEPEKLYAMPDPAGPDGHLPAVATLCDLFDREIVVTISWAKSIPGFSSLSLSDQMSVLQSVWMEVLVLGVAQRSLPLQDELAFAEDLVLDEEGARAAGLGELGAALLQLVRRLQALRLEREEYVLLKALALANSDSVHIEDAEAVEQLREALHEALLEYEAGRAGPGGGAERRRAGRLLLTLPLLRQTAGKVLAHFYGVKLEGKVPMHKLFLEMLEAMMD
Nuclear receptor subfamily 1 group I member 3 (Homo sapiens), sequence (Q14994 whole entry, looked up, the tested form may be a part): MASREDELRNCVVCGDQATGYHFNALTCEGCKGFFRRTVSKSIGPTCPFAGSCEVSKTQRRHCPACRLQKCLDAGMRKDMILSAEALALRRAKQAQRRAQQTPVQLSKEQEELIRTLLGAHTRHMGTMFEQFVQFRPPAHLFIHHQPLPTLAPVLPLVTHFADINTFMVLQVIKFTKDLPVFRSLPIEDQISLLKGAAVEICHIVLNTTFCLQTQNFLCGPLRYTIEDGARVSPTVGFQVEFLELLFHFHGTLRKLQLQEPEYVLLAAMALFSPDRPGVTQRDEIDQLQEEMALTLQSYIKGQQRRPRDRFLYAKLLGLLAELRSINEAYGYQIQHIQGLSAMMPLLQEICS

## OC[C@H]1O[C@@H]2O[C@H]3[C@H](O)[C@@H](O)[C@@H](O[C@H]4[C@H](O)[C@@H](O)[C@@H](O[C@H]5[C@H](O)[C@@H](O)[C@@H](O[C@H]6[C@H](O)[C@@H](O)[C@@H](O[C@H]7[C@H](O)[C@@H](O)[C@@H](O[C@H]8[C@H](O)[C@@H](O)[C@@H](O[C@H]9[C@H](O)[C@@H](O)[C@@H](O[C@H]1[C@H](O)[C@H]2O)O[C@@H]9CO)O[C@@H]8CO)O[C@@H]7CO)O[C@@H]6CO)O[C@@H]5CO)O[C@@H]4CO)O[C@@H]3CO
[1]
  outcome: inactive
[2]
  AC50: 22.4 µM (active)
[3]
  outcome: inactive
[4]
  outcome: inactive
[5]
  outcome: inactive
[6]
  outcome: inactive
[7]
  outcome: inactive
[8]
  outcome: inactive
[9]
  outcome: inactive
[10]
  outcome: inactive
[11]
  outcome: inactive
[12]
  outcome: inactive
[13]
  outcome: inactive
[14]
  outcome: inactive

## c1ccc(Oc2ccccc2)cc1
[1]
  outcome: inactive
[2]
  AC50: 25.1 µM (active)
[3]
  outcome: inactive
[4]
  outcome: inactive
[5]
  outcome: inactive
[6]
  outcome: inactive
[7]
  outcome: inactive
[8]
  outcome: inactive
[15]
  outcome: inactive
[9]
  outcome: inactive
[10]
  outcome: inactive
[11]
  outcome: inactive
[16]
  outcome: inactive
[17]
  outcome: inactive
[13]
  outcome: inactive

## O=C(O)c1ccc(O)cc1
[1]
  outcome: inactive
[2]
  outcome: inactive
[3]
  outcome: inactive
[4]
  outcome: inactive
[5]
  outcome: inactive
[6]
  outcome: inactive
[7]
  outcome: inactive
[8]
  outcome: inactive
[15]
  outcome: inactive
[9]
  outcome: inactive
[12]
  outcome: inactive
[17]
  outcome: inactive
[13]
  outcome: inactive
[18]
  outcome: inactive

## COC(=O)Nc1ccc(Cl)c(Cl)c1
[1]
  outcome: inactive
[2]
  AC50: 100 µM (active)
[3]
  outcome: inactive
[4]
  outcome: inactive
[5]
  outcome: inactive
[6]
  outcome: inactive
[7]
  outcome: inactive
[8]
  outcome: inactive
[15]
  AC50: 26.4 µM (active)
[9]
  outcome: inactive
[10]
  outcome: inactive
[11]
  AC50: 43.7 µM (active)
[17]
  AC50: 26.7 µM (active)

## COC(=O)c1ccc(C)cc1C1=NC(C)(C(C)C)C(=O)N1 (stereo not drawn) (tested in a mixture with another compound)
[1]
  outcome: inactive
[2]
  AC50: 15.2 µM (active)
[3]
  outcome: inactive
[4]
  outcome: inactive
[5]
  outcome: inactive
[6]
  outcome: inactive
[7]
  outcome: inactive
[8]
  outcome: inactive
[15]
  outcome: inactive
[9]
  outcome: inactive
[10]
  outcome: inactive
[11]
  AC50: 26.8 µM (active)
[17]
  outcome: inactive
[13]
  outcome: inactive
[18]
  outcome: inactive

## CCCC(C)C(O)CC (stereo not drawn)
[1]
  outcome: inactive
[2]
  outcome: inactive
[3]
  outcome: inactive
[4]
  outcome: inactive
[5]
  outcome: inactive
[6]
  outcome: inactive
[7]
  outcome: inactive
[8]
  outcome: inactive
[15]
  outcome: inactive
[9]
  outcome: inactive
[10]
  outcome: inactive
[11]
  outcome: inactive
[17]
  outcome: inactive
[13]
  outcome: inactive
[14]
  outcome: inactive

## Oc1c(Cl)cc(Cl)c(Cl)c1Cc1c(O)c(Cl)cc(Cl)c1Cl
[1]
  AC50: 11.1 µM (active)
[2]
  AC50: 0.802 µM (active)
[3]
  AC50: 2.2 µM (active)
[4]
  outcome: inactive
[5]
  outcome: inactive
[7]
  outcome: inactive
[8]
  outcome: inactive
[15]
  AC50: 11.1 µM (active)
[10]
  outcome: inactive
[11]
  AC50: 1.97 µM (active)
[16]
  outcome: inactive
[12]
  outcome: inactive
[17]
  outcome: inactive
[13]
  outcome: inactive
[18]
  outcome: inactive

## COc1ccc(CCO)cc1
[1]
  outcome: inactive
[2]
  outcome: inactive
[3]
  outcome: inactive
[4]
  outcome: inactive
[5]
  outcome: inactive
[6]
  outcome: inactive
[7]
  AC50: 179 µM (active)
[8]
  outcome: inactive
[9]
  outcome: inactive
[10]
  outcome: inactive
[11]
  outcome: inactive
[17]
  outcome: inactive
[13]
  outcome: inactive
[14]
  outcome: inactive

## C=C(C)[C@@H]1CC=C(C)C(=O)C1
[1]
  outcome: inactive
[2]
  AC50: 25.5 µM (active)
[3]
  outcome: inactive
[4]
  outcome: inactive
[6]
  outcome: inactive
[7]
  outcome: inactive
[8]
  outcome: inactive
[15]
  outcome: inactive
[9]
  outcome: inactive
[10]
  outcome: inactive
[11]
  outcome: inactive
[17]
  outcome: inactive
[13]
  outcome: inactive
